Active and inactive are the calls of the source. The calls were made as follows: active = hit-call score of the fitted dose curve at least 0.9, where 1 is the maximum; inactive = score below 0.9.
Key:
[1] = BSK_hDFCGF_SRB: Viability Assessment in the BioMAP Diversity Plus: hDFCGF Assay (AID 2283061); settings: primary human foreskin fibroblasts;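 also: cells exposed to compound for 24 h before the read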
Procedure, shortened: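 Viability was read as total protein: after 10% TCA fixation, wells were stained with 0.1% sulforhodamine B and read at 560 nm. Primary human foreskin fibroblasts were dosed for 24 h, with bidirectional fitting versus DMSO.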

[2] = read-out: Monokine induced gamma interferon (MIG), CXCL9 (gene 4283); experiment: BSK_hDFCGF_MIG: BioMAP Diversity Plus: hDFCGF Assay for Monokine induced gamma interferon (MIG) Biomarker Activity (AID 2283063); settings: primary human foreskin fibroblasts; actives raise or lower the signal
Procedure, shortened: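 Human primary foreskin fibroblasts in the hDFCGF system, exposed to test chemical for 24 h; MIG measured by ELISA. Bidirectional curve fitting against DMSO negative control as activity baseline.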

[3] = read-out: Matrix Metallopeptidase 1 (MMP1), MMP1 (gene 4312); experiment: BSK_hDFCGF_MMP1: BioMAP Diversity Plus: hDFCGF Assay for Matrix Metallopeptidase 1 (MMP1) Biomarker Activity (AID 2283064); settings: primary human foreskin fibroblasts; actives raise or lower the signal
Procedure, shortened: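 MMP1 levels quantified by ELISA 24 h after dosing human dermal fibroblast cultures, with parallel SRB total-protein staining for overt cytotoxicity. Data fitted in both directions against DMSO baseline.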

[4] = read-out: Vascular cell adhesion molecule 1 (VCAM1), VCAM1 (gene 7412); experiment: BSK_hDFCGF_VCAM1: BioMAP Diversity Plus: hDFCGF Assay for Vascular cell adhesion molecule 1 (VCAM1) Biomarker Activity (AID 2283065); settings: primary human foreskin fibroblasts; actives raise or lower the signal;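 as to AC50: VCAM-1 protein level quantified by ELISA after 24 h chemical exposure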
Procedure, shortened: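 ELISA readout of VCAM-1 on human dermal fibroblast primary cultures, 24 h after chemical exposure. Gain or loss of signal fitted in both directions against DMSO baseline.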

[5] = read-out: Plasminogen activator inhibitor-1 (PAI1), SERPINE1 (gene 5054); experiment: BSK_hDFCGF_PAI1: BioMAP Diversity Plus: hDFCGF Assay for Plasminogen activator inhibitor-1 (PAI1) Biomarker Activity (AID 2283066); settings: primary human foreskin fibroblasts; actives raise or lower the signal
Procedure, shortened: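 Human skin fibroblast cultures receive chemical for 24 h before PAI-1 is measured by ELISA; signal changes are fitted bidirectionally against DMSO-treated wells.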

[6] = read-out: Intercellular Adhesion Molecule 1 (ICAM1), ICAM1 (gene 3383); experiment: BSK_KF3CT_ICAM1: BioMAP Diversity Plus: KF3CT Assay for Intercellular Adhesion Molecule 1 (ICAM1) Biomarker Activity (AID 2283067); settings: primary human keratinocytes with fibroblasts; actives raise or lower the signal
Procedure, shortened: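 Cell-surface ICAM-1 was measured by ELISA 24 h after dosing primary human skin keratinocytes co-cultured with fibroblasts. Parallel SRB staining tracked overt cytotoxicity. Gain or loss of signal was fitted relative to DMSO.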

[7] = read-out: Interferon-gamma inducible Protein 10 (IP10), CXCL10 (gene 3627); experiment: BSK_KF3CT_IP10: BioMAP Diversity Plus: KF3CT Assay for Interferon-gamma inducible Protein 10 (IP10) Biomarker Activity (AID 2283068); settings: primary human keratinocytes with fibroblasts; actives raise or lower the signal
Procedure, shortened: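 Signal is secreted/surface IP-10 by ELISA in a human primary skin co-culture of keratinocytes and foreskin fibroblasts, taken 24 h post-dosing; DMSO served as negative control.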

[8] = BSK_KF3CT_SRB: Viability Assessment in the BioMAP Diversity Plus: KF3CT Assay (AID 2283069); settings: primary human keratinocytes with fibroblasts;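 also: total protein by sulforhodamine B staining as a cytotoxicity measure; read 24 h after compound addition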
Procedure, shortened: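 Cytotoxicity was gauged by SRB staining (0.1% SRB, 10% TCA fixation, 560 nm) of parallel cultures at 24 h. The cells were primary human skin keratinocytes co-cultured with fibroblasts, and activity was fitted in both directions against DMSO.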

[9] = read-out: Interleukin-1 alpha (IL1a), IL1A (gene 3552); experiment: BSK_KF3CT_IL1a: BioMAP Diversity Plus: KF3CT Assay for Interleukin-1 alpha (IL1a) Biomarker Activity (AID 2283070); settings: primary human keratinocytes with fibroblasts; actives raise or lower the signal
Procedure, shortened: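 IL-1a was detected by ELISA 24 h after chemical treatment of a co-culture of human skin keratinocytes and foreskin fibroblasts. Gain or loss of signal was fitted against the DMSO baseline.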

[10] = read-out: Transforming growth factor beta 1 (TGFb1), TGFB1 (gene 7040); experiment: BSK_KF3CT_TGFb1: BioMAP Diversity Plus: KF3CT Assay for Transforming growth factor beta 1 (TGFb1) Biomarker Activity (AID 2283072); settings: primary human keratinocytes with fibroblasts; actives raise or lower the signal
Procedure, shortened: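 TGF-b1 ELISA on a 24 h dosed co-culture of human keratinocytes and foreskin fibroblasts; cytotoxicity tracked in parallel cultures by SRB staining.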

[11] = read-out: C-C motif chemokine 2 (Homo sapiens) (UniProt P13500); experiment: BSK_KF3CT_MCP1: BioMAP Diversity Plus: KF3CT Assay for Monocyte Chemoattractant Protein 1 (MCP1/CCL2) Biomarker Activity (AID 2283073); settings: primary human keratinocytes with fibroblasts; actives raise or lower the signal
Procedure, shortened: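 ELISA read-out of MCP-1, 24 h post-dose, in primary human skin keratinocytes co-cultured with fibroblasts. Parallel SRB staining monitors cytotoxicity; changes fitted both directions relative to DMSO.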

[12] = read-out: Matrix Metallopeptidase 9 (MMP9), MMP9 (gene 4318); experiment: BSK_KF3CT_MMP9: BioMAP Diversity Plus: KF3CT Assay for Matrix Metallopeptidase 9 (MMP9) Biomarker Activity (AID 2283074); settings: primary human keratinocytes with fibroblasts; actives raise or lower the signal
Procedure, shortened: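 MMP-9 quantified by ELISA after 24 h chemical treatment of primary human skin keratinocyte/fibroblast co-cultures; gain or loss fitted against DMSO, with parallel SRB staining (0.1% SRB, 560 nm) for overt cytotoxicity.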

[13] = read-out: urokinase plasminogen activator (uPA), PLAU (gene 5328); experiment: BSK_KF3CT_uPA: BioMAP Diversity Plus: KF3CT Assay for urokinase plasminogen activator (uPA) Biomarker Activity (AID 2283075); settings: primary human keratinocytes with fibroblasts; actives raise or lower the signal
Procedure, shortened: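 ELISA read-out of uPA 24 h after dosing human skin keratinocytes co-cultured with foreskin fibroblasts. Signal change fitted both ways relative to DMSO; sulforhodamine B on parallel cultures marks overt cytotoxicity.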

[14] = read-out: CD40, CD40 (gene 958); experiment: BSK_LPS_CD40: BioMAP Diversity Plus: LPS Assay for CD40 Biomarker Activity (AID 2283076); settings: primary human HUVEC with PBMC; actives raise or lower the signal
Procedure, shortened: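 In the LPS system of human endothelial cells with peripheral blood mononuclear cells, CD40 levels were read by ELISA 24 h post-treatment. Signal changes in either direction were fitted against the DMSO baseline, with parallel SRB protein staining.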

[15] = read-out: E-selectin (Homo sapiens) (UniProt P16581); experiment: BSK_LPS_Eselectin: BioMAP Diversity Plus: LPS Assay for Eselectin Biomarker Activity (AID 2283077); settings: primary human HUVEC with PBMC; actives raise or lower the signal
Procedure, shortened: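 E-selectin ELISA on LPS-stimulated endothelial cell/PBMC co-cultures, read 24 h post-treatment; gains and losses fitted against DMSO. Parallel SRB staining (0.1% SRB after 10% TCA fixation, 560 nm) flags overt cytotoxicity.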

[16] = read-out: Interleukin-8 (IL8), CXCL8 (gene 3576); experiment: BSK_LPS_IL8: BioMAP Diversity Plus: LPS Assay for Interleukin-8 (IL8) Biomarker Activity (AID 2283078); settings: primary human HUVEC with PBMC; actives raise or lower the signal
Procedure, shortened: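 ELISA read-out of IL-8 after 24 h chemical treatment of LPS-activated endothelial/PBMC human primary co-cultures. Changes either up or down relative to DMSO; overt cytotoxicity checked by sulforhodamine B staining in parallel wells.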

[17] = BSK_LPS_SRB: Viability Assessment in the BioMAP Diversity Plus: LPS Assay (AID 2283079); settings: primary human HUVEC with PBMC;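 also: total protein by sulforhodamine B absorbance as a cytotoxicity measure; measured one day after compound addition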
Procedure, shortened: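 SRB viability endpoint: cells fixed with 10% TCA, stained with 0.1% SRB, read at 560 nm, 24 h post-dose. HUVEC/PBMC co-culture; signal change in either direction scored relative to DMSO.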

[18] = read-out: Interleukin-1 alpha (IL1a), IL1A (gene 3552); experiment: BSK_LPS_IL1a: BioMAP Diversity Plus: LPS Assay for Interleukin-1 alpha (IL1a) Biomarker Activity (AID 2283080); settings: primary human HUVEC with PBMC; actives raise or lower the signal
Procedure, shortened: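 Readout is IL-1a level by ELISA, 24 h post-dose, fitted as gain or loss relative to DMSO. System: LPS-activated human primary co-culture of vascular endothelium and peripheral blood mononuclear cells, with parallel SRB total-protein cytotoxicity.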

[19] = read-out: TIMP metallopeptidase inhibitor 2 (TIMP2), TIMP2 (gene 7077); experiment: BSK_KF3CT_TIMP2: BioMAP Diversity Plus: KF3CT Assay for TIMP metallopeptidase inhibitor 2 (TIMP2) Biomarker Activity (AID 2283071); settings: primary human keratinocytes with fibroblasts; actives raise or lower the signal
Procedure, shortened: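 Measurements come from ELISA detection of TIMP-2 at 24 hours in a dosed human keratinocyte and foreskin fibroblast co-culture. DMSO serves as negative control and baseline.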

Measured: AC50

Sequence of E-selectin (Homo sapiens) (P16581 whole entry, looked up): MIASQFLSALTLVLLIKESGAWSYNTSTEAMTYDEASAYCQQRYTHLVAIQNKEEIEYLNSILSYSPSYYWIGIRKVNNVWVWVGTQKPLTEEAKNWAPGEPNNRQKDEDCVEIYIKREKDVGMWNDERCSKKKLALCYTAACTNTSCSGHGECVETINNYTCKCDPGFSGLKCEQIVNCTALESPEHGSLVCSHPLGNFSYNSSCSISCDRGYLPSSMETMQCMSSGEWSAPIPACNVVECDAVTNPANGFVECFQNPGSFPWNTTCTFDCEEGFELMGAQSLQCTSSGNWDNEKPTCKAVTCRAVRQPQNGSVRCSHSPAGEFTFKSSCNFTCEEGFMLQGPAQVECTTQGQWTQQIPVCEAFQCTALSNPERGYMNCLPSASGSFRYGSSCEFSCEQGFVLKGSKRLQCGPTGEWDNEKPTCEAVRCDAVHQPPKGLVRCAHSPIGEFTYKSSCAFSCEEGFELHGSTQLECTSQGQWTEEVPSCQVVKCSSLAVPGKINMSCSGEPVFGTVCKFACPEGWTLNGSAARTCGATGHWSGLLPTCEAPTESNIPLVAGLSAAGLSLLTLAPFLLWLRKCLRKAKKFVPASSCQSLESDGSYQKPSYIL

C=CCc1ccc2c(c1)OCO2
not listed: [19]
inactive: all other assays above

Clc1ccccc1Cl
not listed: [9] | [12]
inactive: all other assays above

CCCCC(CC)COC(=O)c1ccc(C(=O)OCC(CC)CCCC)c(C(=O)OCC(CC)CCCC)c1 (stereo not drawn)
not listed: [12] | [17]
inactive: all other assays above

CNC(=O)Oc1cccc2c1OC(C)(C)C2
not listed: [19]
inactive: all other assays above

Brc1ccc(Oc2ccccc2)cc1
not listed: [12] | [19]
inactive: all other assays above

CO[C@@H]1[C@H](OC(=O)NC(=O)CCl)CC[C@]2(CO2)[C@H]1[C@@]1(C)O[C@@H]1CC=C(C)C
active: [1] 9.25 µM | [2] 8.35 µM | [3] 11.6 µM | [4] 4.58 µM | [7] 8.27 µM | [9] 7.91 µM | [14] 3.77 µM | [15] 9.98 µM | [18] 6.19 µM
not listed: [12]
inactive: all other assays above

CC(C)(C)OOC(=O)c1ccccc1
active: [1] 30.9 µM | [2] 35.1 µM | [3] 20 µM | [4] 32.9 µM | [5] 7.15 µM
not listed: [19]
inactive: all other assays above

Reference: PubChem BioAssay (EPA / NIEHS)
